Our source for the Potency values is PubChem BioAssay AID2507 (National Center for Advancing Translational Sciences (NCATS), 2010).

Inconclusive results are not listed. Active and inactive are the calls of the source. Calls follow the shape of the dose curve; as a rule, active = well fitted inhibition curve with a large enough effect; inconclusive = small, poorly fitted or top-dose-only effect, or effect the other way; inactive = flat fitted curve, though single readings scatter.

The nature of this experiment: Secondary Assay for General miRNAs Modulators and/or Inhibitors/Activators of miR-21: miR-30 Firefly Luciferase Assay. Conditions: HeLa miR-30 FLuc reporter, luminescence, 48 h; series mostly up to 38.3 µM. From the text: MLSCN Grant: 1 R21 NS059478-01 Assay Provider: Qihong Huang, The Wistar Institute NCGC Assay Overview: MicroRNAs (miRNAs) are endogenously encoded small (~20-25 nucleotides), nonprotein-coding RNAs that are involved in post-transcriptional repression of target messenger RNAs (mRNAs) (Le and Hannon, 2004). Estimated to be involved in the regulation of 30% of all protein-coding mRNAs (Filipowicz et al., 2008), miRNAs play a significant role in many biological processes including cellular differentiation and tissue development (Ghildiyal and Zamore, 2009). […] Compounds active in the miR-21 FLuc assay were clustered using Leadscope and active chemical series were prioritized based on chemical properties, potential for medicinal chemistry optimization, and SAR. Within each chemical series, representative compounds were re-acquired to test for activity in a secondary assay based on the quality of their CRC, efficacy, and potency. The secondary assay to determine if compounds active in the miR-21 FLuc assay were potentially specific for miR-21 and were not general modulators of the miRNA pathway was another cell-based FLuc reporter gene assay, this time targeting miR-30. Compounds found active in both the miR-21 FLuc and miR-30 FLuc assays are not considered miR-21 specific compounds, and may be general miRNA modulators.
NCGC Assay Protocol Summary: Reagents: HeLa cells stably expressing firefly luciferase (FLuc) under the control of a CMV promoter (upstream) and a miR-30 binding sequence directly downstream of the gene. These cells also stably express miR-30. Control compounds used were compound C3 (provided by collaborator), N6-phenyladenosine (MP Biomedicals, 0215379625), and DMSO. Assay Summary: 6uL of HeLa miR-30-FLuc cells in assay buffer (DMEM, Invitrogen #21063-029; 10% FBS, HyClone #SH30071.03) were dispensed at 1000cells/well (1.7 x 10^5 cells/mL) into Greiner solid-white TC-treated 1536-well plates using a Multidrop Combi (Thermo Fisher Scientific). Plates were incubated for one hour at 37 degree Celsius, 95% humidity, 5% CO2. These assay plates were then treated with 23nL of compound or DMSO using a Kalypsys pin tool, which allows for delivery of a 24-point titration of each compound to the assay plate, with a final compound concentration ranging from approximately 40uM to 5pM. Assay plates were then incubated for 48 hours. After incubation, plates were allowed to come to RT for one hour prior to delivery of 3uL of 3X luciferase detection reagent. After a 15 minute incubation to allow for cell lysis, luciferase activity was measured using a ViewLux CCD imager (PerkinElmer), with an average exposure time of 2-12 seconds. Keywords: NIH Roadmap, MLPCN, MLSMR, qHTS, miR-21, miR-30, microRNA, firefly luciferase, FLuc.
For the compound `O=C(CSc1nnc(-c2ccc(Cl)cc2)o1)Nc1ccc(F)cc1`, the Potency is 3.18 µM (active).
